# Reference: the supplement of paper PMC7724964
# ± gives the standard deviation of the averaged measurements.
# T1: BTN1A1 285-479 SPRY (domain begin residue: 285, domain end residue: 479), Q13410
# T1 chain: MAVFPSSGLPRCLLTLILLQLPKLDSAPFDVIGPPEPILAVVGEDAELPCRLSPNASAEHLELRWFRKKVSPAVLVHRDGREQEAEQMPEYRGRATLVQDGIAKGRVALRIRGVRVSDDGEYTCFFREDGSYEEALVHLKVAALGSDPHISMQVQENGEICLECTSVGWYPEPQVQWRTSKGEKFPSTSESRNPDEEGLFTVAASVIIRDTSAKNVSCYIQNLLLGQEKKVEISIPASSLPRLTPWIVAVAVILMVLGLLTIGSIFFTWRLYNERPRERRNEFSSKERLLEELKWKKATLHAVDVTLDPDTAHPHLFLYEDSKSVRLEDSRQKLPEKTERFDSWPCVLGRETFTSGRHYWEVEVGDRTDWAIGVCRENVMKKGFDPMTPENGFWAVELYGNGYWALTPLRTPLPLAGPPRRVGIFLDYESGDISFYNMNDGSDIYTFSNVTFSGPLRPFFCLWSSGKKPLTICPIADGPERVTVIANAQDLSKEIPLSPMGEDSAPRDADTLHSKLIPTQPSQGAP
# T2: ALDOA 1-364 Glycolytic (domain begin residue: 1, domain end residue: 364), P04075
# T2 chain: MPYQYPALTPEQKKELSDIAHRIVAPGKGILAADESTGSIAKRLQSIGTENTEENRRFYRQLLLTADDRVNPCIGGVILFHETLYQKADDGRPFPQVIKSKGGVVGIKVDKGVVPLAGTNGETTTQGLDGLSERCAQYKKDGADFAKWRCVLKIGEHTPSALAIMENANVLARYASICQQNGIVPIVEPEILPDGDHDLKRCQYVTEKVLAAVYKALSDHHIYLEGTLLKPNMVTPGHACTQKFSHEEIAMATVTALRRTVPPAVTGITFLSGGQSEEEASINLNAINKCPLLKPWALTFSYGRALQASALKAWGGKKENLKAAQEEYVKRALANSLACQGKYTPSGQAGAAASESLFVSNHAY
# T3: ARFGEF2 639-829 Sec7 (domain begin residue: 639, domain end residue: 829), Q9Y6D5
# T3 chain: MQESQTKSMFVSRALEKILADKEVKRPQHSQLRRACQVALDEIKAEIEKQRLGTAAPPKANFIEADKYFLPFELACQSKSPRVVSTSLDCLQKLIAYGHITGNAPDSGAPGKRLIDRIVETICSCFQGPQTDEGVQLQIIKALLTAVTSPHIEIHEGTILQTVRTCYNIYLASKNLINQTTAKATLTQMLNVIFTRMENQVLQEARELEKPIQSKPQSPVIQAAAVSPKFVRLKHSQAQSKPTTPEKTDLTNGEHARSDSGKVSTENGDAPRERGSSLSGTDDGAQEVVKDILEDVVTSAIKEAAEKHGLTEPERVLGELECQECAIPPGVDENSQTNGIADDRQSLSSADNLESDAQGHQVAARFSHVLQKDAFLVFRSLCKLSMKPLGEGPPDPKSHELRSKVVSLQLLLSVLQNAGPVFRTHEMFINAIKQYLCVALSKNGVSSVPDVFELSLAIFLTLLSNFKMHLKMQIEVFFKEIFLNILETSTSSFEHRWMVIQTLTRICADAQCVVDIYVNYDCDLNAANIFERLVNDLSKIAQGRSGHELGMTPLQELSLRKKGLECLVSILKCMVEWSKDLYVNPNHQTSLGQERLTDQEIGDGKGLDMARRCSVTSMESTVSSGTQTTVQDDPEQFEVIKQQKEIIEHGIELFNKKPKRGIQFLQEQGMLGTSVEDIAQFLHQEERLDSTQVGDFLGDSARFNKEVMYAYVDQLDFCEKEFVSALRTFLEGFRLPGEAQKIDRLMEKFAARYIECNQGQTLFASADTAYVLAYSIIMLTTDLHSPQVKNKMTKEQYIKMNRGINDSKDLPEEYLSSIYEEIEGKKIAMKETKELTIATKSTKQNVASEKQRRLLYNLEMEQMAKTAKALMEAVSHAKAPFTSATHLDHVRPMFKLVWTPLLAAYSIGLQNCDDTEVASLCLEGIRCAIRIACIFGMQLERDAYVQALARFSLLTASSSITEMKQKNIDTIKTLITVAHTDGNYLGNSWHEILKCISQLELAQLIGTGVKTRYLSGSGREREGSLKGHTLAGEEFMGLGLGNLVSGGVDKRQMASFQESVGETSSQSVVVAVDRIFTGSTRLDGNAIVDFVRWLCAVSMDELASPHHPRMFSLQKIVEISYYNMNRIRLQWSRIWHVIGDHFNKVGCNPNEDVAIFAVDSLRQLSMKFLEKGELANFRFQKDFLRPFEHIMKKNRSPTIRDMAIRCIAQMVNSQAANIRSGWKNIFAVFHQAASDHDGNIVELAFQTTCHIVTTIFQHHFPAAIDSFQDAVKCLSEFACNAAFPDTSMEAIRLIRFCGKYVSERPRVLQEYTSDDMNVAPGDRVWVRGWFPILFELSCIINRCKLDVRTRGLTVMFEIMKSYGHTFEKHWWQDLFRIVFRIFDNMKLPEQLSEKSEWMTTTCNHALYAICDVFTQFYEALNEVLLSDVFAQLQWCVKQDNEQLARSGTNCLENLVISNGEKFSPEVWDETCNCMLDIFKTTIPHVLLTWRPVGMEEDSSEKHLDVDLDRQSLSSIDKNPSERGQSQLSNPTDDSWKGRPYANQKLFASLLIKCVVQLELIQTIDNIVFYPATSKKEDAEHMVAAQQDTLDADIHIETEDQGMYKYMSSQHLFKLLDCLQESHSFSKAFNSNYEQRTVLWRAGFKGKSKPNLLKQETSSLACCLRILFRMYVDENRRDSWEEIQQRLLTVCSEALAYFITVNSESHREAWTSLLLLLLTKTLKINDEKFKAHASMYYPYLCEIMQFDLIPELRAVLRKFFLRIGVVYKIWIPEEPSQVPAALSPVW
# T4: ARID4A 568-634 Tudor-knot (domain begin residue: 568, domain end residue: 634), P29374
# T4 chain: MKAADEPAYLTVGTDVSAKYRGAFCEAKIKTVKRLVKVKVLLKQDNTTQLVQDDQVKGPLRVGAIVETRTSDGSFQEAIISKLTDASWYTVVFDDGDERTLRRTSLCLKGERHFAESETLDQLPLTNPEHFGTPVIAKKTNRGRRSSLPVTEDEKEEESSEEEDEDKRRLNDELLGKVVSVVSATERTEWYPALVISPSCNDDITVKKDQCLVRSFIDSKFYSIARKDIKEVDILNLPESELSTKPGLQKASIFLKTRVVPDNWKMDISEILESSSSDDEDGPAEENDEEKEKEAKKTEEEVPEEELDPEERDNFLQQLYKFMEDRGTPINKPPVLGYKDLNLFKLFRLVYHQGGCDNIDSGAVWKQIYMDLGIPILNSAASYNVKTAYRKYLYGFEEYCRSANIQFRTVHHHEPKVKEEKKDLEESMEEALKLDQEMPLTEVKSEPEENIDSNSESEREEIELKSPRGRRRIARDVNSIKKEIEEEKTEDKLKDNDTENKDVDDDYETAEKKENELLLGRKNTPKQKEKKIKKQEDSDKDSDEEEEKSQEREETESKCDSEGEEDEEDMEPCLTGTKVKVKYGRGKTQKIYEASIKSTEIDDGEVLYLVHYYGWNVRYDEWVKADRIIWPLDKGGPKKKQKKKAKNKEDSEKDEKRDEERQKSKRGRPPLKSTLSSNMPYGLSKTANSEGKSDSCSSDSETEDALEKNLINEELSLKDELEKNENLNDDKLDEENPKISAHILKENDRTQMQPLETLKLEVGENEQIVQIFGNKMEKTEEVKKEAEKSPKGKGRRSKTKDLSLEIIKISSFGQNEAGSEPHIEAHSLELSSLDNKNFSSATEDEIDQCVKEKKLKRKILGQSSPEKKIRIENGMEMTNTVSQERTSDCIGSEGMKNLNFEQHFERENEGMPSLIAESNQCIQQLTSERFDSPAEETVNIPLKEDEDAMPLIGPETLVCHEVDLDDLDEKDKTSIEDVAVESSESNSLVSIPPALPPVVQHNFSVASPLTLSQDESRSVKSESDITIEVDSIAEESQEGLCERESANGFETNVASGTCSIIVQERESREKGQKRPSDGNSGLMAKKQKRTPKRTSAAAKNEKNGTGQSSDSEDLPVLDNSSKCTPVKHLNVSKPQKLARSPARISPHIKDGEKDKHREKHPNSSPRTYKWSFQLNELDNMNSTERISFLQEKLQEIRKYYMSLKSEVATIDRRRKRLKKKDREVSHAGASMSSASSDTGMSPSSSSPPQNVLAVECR
# T5: TDRD1 261-449 TUDOR (domain begin residue: 261, domain end residue: 449), Q9BXT4
# T5 chain: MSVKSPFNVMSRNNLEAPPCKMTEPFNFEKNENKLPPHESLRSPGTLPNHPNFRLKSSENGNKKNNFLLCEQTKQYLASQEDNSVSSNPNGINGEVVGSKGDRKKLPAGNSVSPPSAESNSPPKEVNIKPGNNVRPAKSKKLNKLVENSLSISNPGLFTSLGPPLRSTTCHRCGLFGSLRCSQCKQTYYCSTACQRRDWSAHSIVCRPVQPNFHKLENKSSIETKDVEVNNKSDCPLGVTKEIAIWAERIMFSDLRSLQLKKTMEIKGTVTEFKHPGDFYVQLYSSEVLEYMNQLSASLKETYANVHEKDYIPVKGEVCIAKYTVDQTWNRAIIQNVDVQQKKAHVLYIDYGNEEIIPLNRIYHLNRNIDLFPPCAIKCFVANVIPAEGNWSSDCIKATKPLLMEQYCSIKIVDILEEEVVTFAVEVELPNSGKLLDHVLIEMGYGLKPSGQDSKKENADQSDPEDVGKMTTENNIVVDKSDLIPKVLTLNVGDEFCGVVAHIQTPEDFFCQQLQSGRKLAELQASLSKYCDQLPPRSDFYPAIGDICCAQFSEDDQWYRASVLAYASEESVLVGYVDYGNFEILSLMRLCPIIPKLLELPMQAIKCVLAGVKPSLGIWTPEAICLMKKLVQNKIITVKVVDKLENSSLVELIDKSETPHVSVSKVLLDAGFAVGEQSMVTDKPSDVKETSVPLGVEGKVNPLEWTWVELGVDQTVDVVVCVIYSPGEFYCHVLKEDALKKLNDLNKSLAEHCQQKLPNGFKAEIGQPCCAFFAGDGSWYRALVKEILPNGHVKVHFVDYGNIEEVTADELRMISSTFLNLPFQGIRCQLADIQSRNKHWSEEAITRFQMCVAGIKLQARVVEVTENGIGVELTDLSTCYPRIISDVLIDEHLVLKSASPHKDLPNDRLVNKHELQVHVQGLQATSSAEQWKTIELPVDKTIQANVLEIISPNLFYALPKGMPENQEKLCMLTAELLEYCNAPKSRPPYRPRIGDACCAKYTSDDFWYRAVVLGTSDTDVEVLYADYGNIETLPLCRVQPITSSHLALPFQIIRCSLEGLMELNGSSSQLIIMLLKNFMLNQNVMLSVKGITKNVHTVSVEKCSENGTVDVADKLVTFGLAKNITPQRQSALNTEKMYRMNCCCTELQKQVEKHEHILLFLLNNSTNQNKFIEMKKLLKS
# Target: T1, BTN1A1 285-479 SPRY (domain begin …
# Test: phage ELISA signal ratio (GST-PRM binding over GST background); higher = stronger binding of peptide-phage to the PRM
# Method: (§1)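 Phage-displayed random hexadecapeptides (Cys-free, flanked by invariant Gly linkers, fused to the M13 P8 major coat protein) were selected over 5 rounds against GST-fused human PRM domains. Individual clones from rounds 4-5 were tested by phage ELISA, and positive clones binding the target but not GST were sequenced. Values are the ELISA signal ratio of target over background (GST); the background signal is given separately.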
row,Binder,phage ELISA signal ratio
1,QTWQERQAMMMHMMQW,15.7
2,WHPMDWMEHFQMMPDT,5.73
3,DVTWWSERAQATLVMM,12.4
4,FEQHWMQKQMAVRQIV,13.6
5,SWDHWDEKMTSMVVFM,9.92
6,GGIDWQGVYMKHFEMT,20.6

# Target: T2, ALDOA 1-364 Glycolytic (domain begin …
# Test: as above
# Method: as §1
row,Binder,phage ELISA signal ratio
1,WVQDTWGEGWSYTVQE,20.2
2,VQWQERYTDYTFENVT,24.7

# Target: T3, ARFGEF2 639-829 Sec7 (domain begin …
# Test: as above
# Method: as §1
row,Binder,phage ELISA signal ratio
1,QITMQQYVELWHAAKS,24.1
2,NEGERLWAVLKLWHEE,18.6
3,LTREHVQWDGVMHWIM,16.4

# Target: T4, ARID4A 568-634 Tudor-knot (domain begin …
# Test: as above
# Method: as §1
row,Binder,phage ELISA signal ratio
1,DYMSHLFDTMSGVQFQ,6.29
2,YYWDTILVDNPEWHQL,4.22
3,HFIELMYDAPEMHMPW,5.33 ± 1.7
4,NWDMWMEEQYDPSVML,9.12

# Target: T5, TDRD1 261-449 TUDOR (domain begin …
# Test: as above
# Method: as §1
row,Binder,phage ELISA signal ratio
1,DYMSHLFDTMSGVQFQ,8.02

# Target: ARPC3 1-178 P21-Arc (domain begin residue: 1, domain end residue: 178), O15145
# Test: as above
# Method: as §1
row,Binder,phage ELISA signal ratio
1,VPEWWWQGWDPHHVVE,6.99

# Target: KMT2C 1055-1137 PHD (domain begin residue: 1055, domain end residue: 1137)
# Test: as above
# Method: as §1
row,Binder,phage ELISA signal ratio
1,HFIELMYDAPEMHMPW,6.76
